# Screening results: PubChem BioAssay, several laboratories
# Shown are actives, neighbours in structure and some others; about 1.8% of the full set was active somewhere.
# A3G deaminase: blocks human APOBEC3G single-stranded DNA deamination; inhibition, % at 20 µM; recombinant A3G, ssDNA deamination FAM/TAMRA fluorescence; hit rate 0.28% among 330,000;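 active = inhibition of at least 40% at 20 µM, with no more than 30% in the related APOBEC3A deaminase screen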;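 also: plate controls were DMSO wells with A3G for no effect and wells lacking A3G enzyme for full effect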
# Target sequence (Q9HC16 whole entry, looked up): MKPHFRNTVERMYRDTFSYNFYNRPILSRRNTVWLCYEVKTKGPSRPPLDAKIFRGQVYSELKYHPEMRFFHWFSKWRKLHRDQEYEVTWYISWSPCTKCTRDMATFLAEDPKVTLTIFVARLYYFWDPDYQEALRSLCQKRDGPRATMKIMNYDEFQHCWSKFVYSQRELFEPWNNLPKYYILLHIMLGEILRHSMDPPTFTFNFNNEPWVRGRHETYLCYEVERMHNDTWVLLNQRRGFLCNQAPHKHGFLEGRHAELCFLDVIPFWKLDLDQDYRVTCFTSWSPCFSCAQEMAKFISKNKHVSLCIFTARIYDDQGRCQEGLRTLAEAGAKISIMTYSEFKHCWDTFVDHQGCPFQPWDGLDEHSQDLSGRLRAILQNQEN
# VLA-4 inh: inhibition in a human VLA-4 binding assay. hit rate 0.2% among 330,000. VLA-4 expressing cells, ligand binding flow cytometry. inhibition, % (about 7 µM as worked out from the volumes in the protocol); in the data active = inhibition above about 50%
# beta cell repl: inducers of beta-cell replication in MIN6 cells | MIN6 cells proliferation, ATPlite luminescence, 48 h; cells starved in 0.2% serum; 100% = growth in 10% serum | proliferation, % at 10 µM | hit rate 0.29% among 330,000;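 active = compounds whose signal lies at least 3.5 SD above the mean of all wells on their plate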;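 also: 0% = DMSO-treated cells in low-serum medium and 100% = 10% serum control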
# NRP1-CendR mod: NRP-1/CendR interaction modulation | FAM-RPARPAR peptide binding to NRP-1, fluorescence polarization | hit rate 0.85% among 360,000 | inhibition, % at 25 µM;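 active = inhibition or corrected inhibition above about 18%, plus a signal ratio from 0.5 to 1.5, limit read from the data, passing the limit was not always enough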
# A3A deaminase: blocks human APOBEC3A ssDNA deamination; recombinant A3A, FAM/TAMRA ssDNA deamination fluorescence; hit rate 0.41% among 330,000; inhibition, % at 20 µM; P31941; AID 493011;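 active = at least 40% inhibition at 20 µM here, with at most 30% in a related deaminase screen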;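 also: plate controls were A3A with DMSO for no effect and wells lacking A3A enzyme for full effect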
# Target sequence (P31941 whole entry, looked up): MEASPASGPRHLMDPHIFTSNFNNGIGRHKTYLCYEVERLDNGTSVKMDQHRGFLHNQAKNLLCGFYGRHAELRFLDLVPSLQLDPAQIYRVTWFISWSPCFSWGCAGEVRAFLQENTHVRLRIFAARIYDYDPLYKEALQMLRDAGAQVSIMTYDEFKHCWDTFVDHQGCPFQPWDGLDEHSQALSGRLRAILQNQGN
# A3G conf: confirmation of human APOBEC3G DNA deaminase inhibitors; hit rate 72% among 890; inhibition, % at 20 µM; shares compounds with A3G deaminase; recombinant A3G ssDNA deaminase, UDG/FAM-TAMRA fluorescence;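 active = inhibition reaching a set limit in any replicate at 20 µM, the limit being 80% of the first screen's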
# UDG ctr A3G: E. coli UDG inhibition in APOBEC3G counter-screen; inhibition, % at 20 µM; 710 tested, under 10 active; shares compounds with A3G deaminase; UDG counterscreen, FAM/TAMRA oligo fluorescence;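 active = compounds giving 40% or more inhibition at 20 µM in any one of the three replicates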;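 also: plate controls were DMSO wells with UDG and oligo for no effect and DMSO wells lacking both for full effect; inhibitors lower the FAM signal released by uracil excision and alkaline cleavage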
# * hit, by the source's call; . = no result given.
SMILES,A3G deaminase,VLA-4 inh,beta cell repl,NRP1-CendR mod,A3A deaminase,A3G conf,UDG ctr A3G
COC(=O)/C(C(C)=O)=C(/C=C/C=C/N(C)C)N(C)C,5,5,-3,2,26,.,.
O=C(N/N=C/c1cccc(OC2CSC2)c1)c1ccccc1O,73*,4,5,22,-4,-8,-4
O=C(COC(=O)c1cc(Cl)cc(Cl)c1)NCc1ccco1,-1,4,-2,10,8,.,.
CC(C)C[C@H](NC(=O)OCC1c2ccccc2-c2ccccc21)C(=O)O,.,.,.,-6,.,.,.
CCOC(=O)c1c(-c2ccc3ccccc3c2)csc1NC(=O)CCCC(=O)O,-10,.,-3,-6,-4,.,.
O=C(COC(=O)/C=C/c1cccc(C(F)(F)F)c1)NCCN1C(=O)CSC1=O,-6,-3,0,0,0,.,.
CCOc1ccccc1N1C(=O)CC(Sc2n[nH]c(-c3ccccc3)n2)C1=O (centres undefined),58*,-4,-6,6,-2,66*,0
COC(=O)c1c(-c2ccc(C(C)(C)C)cc2)csc1NC(=O)C1C2CCC(O2)C1C(=O)O (centres undefined),58*,-1,-5,17,0,24*,-4
Cc1noc(C)c1NC(=O)N(C)C[C@H]1OCc2cn(nn2)CCCC(=O)N([C@@H](C)CO)C[C@@H]1C,.,.,.,1,.,.,.
Cc1cc(-c2n[nH]c(=S)n2/N=C/c2ccc(C)o2)n[nH]1,40*,4,-1,10,-5,84*,-5
C=CCCC(=O)Nc1ccc(Br)cn1,55*,16,-4,8,0,13,.
Cc1ccc2c(c1)CCCO[C@]21O[C@H](CCO)C[C@H](O)[C@H]1O,.,.,.,11,.,.,.
Cc1cnc(C(=O)OCC(=O)NC(C)c2ccccc2)cn1 (centres undefined),-4,16,1,-1,0,.,.
Cc1ccc(C(=O)NNC(=O)CCC(=O)Nc2cc(C)on2)cc1,0,1,0,-6,2,.,.
CCn1c(=O)c2cc(C(=O)N(C)c3cc(C)ccc3OC)sc2c2ccccc21,-5,-6,-3,1,-6,.,.
O=C(CCNC(=O)c1ccc(Br)cc1)Nc1ncccc1O,-7,10,-2,11,6,.,.
COC(=O)CCC(=O)Nc1sc(C)c(C)c1C(N)=O,57*,8,-3,-6,0,55*,-1
C=CCn1c(-c2cccc(S(=O)(=O)N(CC)CC)c2)n[nH]c1=S,47*,-14,2,10,-3,79*,-1
COc1ccc2[nH]c(=O)c(CN(C)C(=O)c3ccncc3)cc2c1,-5,0,0,-2,-1,.,.
CCn1c(SCC(=O)Nc2ccc(OC)c(OC)c2)nnc1-c1ccco1,43*,0,-3,3,-4,-5,-4
S=c1[nH]ncn1/N=C/c1ccc(Br)cc1,44*,7,-1,1,-5,100*,-1
CC[C@]12c3[nH]c4cc(-c5ccco5)ccc4c3CCN1C(=O)[C@@H](CC(=O)NCCCOC)C[C@@H]2C(=O)N1CCN(C(=O)c2ccco2)CC1,-3,.,.,-14,-3,.,.
Cc1ccc(N/N=C2\CCS(=O)(=O)c3sccc32)cc1,45*,7,-3,-4,-6,-6,-4
CCOc1ccc(CCNC(=O)c2cc(C)nn2-c2ccccc2)cc1,-3,-2,-2,4,2,.,.
COC(=O)C1=C(C(=O)OC)SC2(S1)C(C(=O)OC)=C(C(=O)OC)SC1=C2c2cc(C)ccc2NC1(C)C,45*,9,-7,6,1,40*,-3
SMILES,A3G deaminase,VLA-4 inh,beta cell repl,NRP1-CendR mod,A3A deaminase,A3G conf,UDG ctr A3G
CCOCCCn1c(=NC(=O)c2cccnc2)c(C(=O)OCC)cc2c(=O)n3ccccc3nc21,65*,-7,-2,7,10,58*,0
CCOC1=C2CN(S(=O)(=O)c3ccc(C)cc3)[C@H](c3ccccc3)C[C@@H]2N(S(C)(=O)=O)[C@H](c2ccccc2)C1,.,.,.,-24,.,.,.
COC(=O)CCC(=O)Nc1sc(Cc2ccccc2)c(C)c1C(N)=O,45*,6,-6,-2,0,57*,0
COc1ccc(/C=N/n2c(-c3n[nH]c4c3CCC4)n[nH]c2=S)cc1,40*,0,2,8,-8,74*,-2
c1ccc(-c2nn3c(Cn4cnc5ccccc54)nnc3s2)cc1,49*,-10,-2,-2,11,43*,3
Cc1ccccc1-c1nc(S(=O)(=O)c2ccccc2)c(NCCN2CCOCC2)o1,.,.,.,-17,.,.,.
COC(C[C@@H]1O[C@@H]1[C@H](O)[C@H](C)OCc1ccccc1)OC,-5,.,-3,19,-1,.,.
Cc1ccc(C(=O)N2CCN(S(=O)(=O)c3sc(C(=O)O)c(C)c3C(=O)O)CC2)s1,-10,15,3,8,-1,.,.
CN=c1nc(-c2ccccc2)n(-c2ccccc2)s1,79*,8,-8,-2,-2,96*,-3
CC(=O)O/N=C/c1c(C)c(C=O)n2ccccc12,5,-15,-2,9,10,.,.
C=CCn1c(SCc2nc3sc(C(=O)O)c(C)c3c(=O)[nH]2)nnc1-c1ccccc1,-3,1,1,-8,2,.,.
COc1cccc(/C=N/n2c(-c3n[nH]c4c3CCC4)n[nH]c2=S)c1OC,62*,-13,-3,-1,1,70*,-3
O=C(/N=C1\NC(=O)C(F)(C(F)(F)F)S1)NC1CCCCC1 (centres undefined),50*,-20,1,-25,0,48*,3
COc1cc(/C=N/N2CCN(Cc3ccc(C)cc3)CC2)cc(OC)c1O,54*,0,-3,4,1,-1,.
Cc1ccc(Oc2ccc(/C=N/O)cn2)cc1,61*,24,0,3,-5,-1,-4
COC(=O)CCC(=O)NC(=S)Nc1sc(C)c(C)c1C(N)=O,2,14,-2,-10,-7,.,.
COc1cc(C(=S)N2CCN(c3cccc(Cl)c3)CC2)ccc1O,50*,12,-4,8,-1,40*,-4
CCn1ncc(/C=N\NC(=O)c2ccc3c(c2)c(C)c(C)n3Cc2ccccc2)c1C,70*,-12,4,-1,-3,0,-4
CCc1n[nH]c(=S)n1/N=C/c1c(O)ccc2ccccc12,52*,3,-1,-2,-5,75*,3
O=C(Nc1cc(NC(=O)c2ccccc2F)ccc1Cl)c1ccccc1,-9,20,-2,5,-2,.,.
Cc1ccc(C(=O)NN2CCOCC2)cc1[N+](=O)[O-],-6,-6,-1,-1,1,.,.
